# PubChem BioAssay AID686978 (National Center for Advancing Translational Sciences (NCATS), 2013)
# Among all 420,000 compounds or so, about 64,000 (15%) were called active. Roughly 27% stayed inconclusive and do not appear here. Calls come from the whole dose curve; as a rule, active = well fitted inhibition curve with a large enough effect; inconclusive = small, poorly fitted or top-dose-only effect; inactive = flat fitted curve, though single readings scatter. These entries were drawn from the full list.
# Experiment: qHTS for Inhibitors of human tyrosyl-DNA phosphodiesterase 1 (TDP1): qHTS in cells in absence of CPT; note: nearly all actives have a fitted effect of over 55% in size
# Conditions: DT40 Tdp1-/- hTDP1 cells, no CPT, ATP luminescence, 48 h; activity change, negative = growth inhibition: at 46.2 µM (top of the series)
# In short: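 No-CPT arm: Tdp1-/-;hTDP1 DT40 cells (400/well) plus compounds, incubated ≥48 hr at 37 °C. Readout CellTiter-Glo luminescence.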
# % is set by controls: 0 for no effect and ±100 for the full control effect; potency is the fitted concentration of half-maximal effect.
Compound,"activity change, negative = growth inhibition",Potency
CCNC(=S)N1CCN(C(=O)c2ccco2)CC1,-11.5% (inactive),
COc1ccc(C(=O)NC2CC(C)(C)NC(C)(C)C2)cc1OC,-0.888% (inactive),
CCOC(=O)/C(=N\Nc1ccccc1[N+](=O)[O-])c1csc(Nc2ccccc2)n1,,16.4 µM (active)
C=Cc1ccc(Cn2c(C(=O)OC)cc3sc(C)cc32)cc1,-27.6% (inactive),
O=C(c1cc(-c2ccc(F)cc2)on1)N1CCN(c2ccc(F)cc2)CC1,1.37% (inactive),
Cc1nc2c(OCC(=O)C(C)(C)C)cccn2c1N(C)Cc1cccs1,-75% (inactive),
OC(CNC1CCCC1)COc1ccc(F)cc1 (stereo not drawn),-3.38% (inactive),
COc1cc2c(cc1OC)/C(=C/C(=O)c1ccc(NC(C)=O)cc1)NCC2,-28.9% (inactive),
CN(C)c1ccc(/C=N/N(Cc2ccccc2)c2ccccc2)cc1,5.64% (inactive),
Cc1cc(C)nc(N/N=C/c2ccncc2)n1,1.16% (inactive),
CCS(=O)(=O)c1ccc(C(=O)NC)c(Cl)c1Cl,2.49% (inactive),
COCCCN(C(=S)Nc1c(C)cc(C)cc1C)C(C)c1ccncc1 (stereo not drawn),-2.19% (inactive),
OCC[C@H]1C[C@H](O)[C@@H](O)[C@]2(CCc3ccccc3O2)O1,-2.75% (inactive),
Cc1ccc(S(=O)(=O)C2(S(=O)(=O)c3ccc(C)cc3)CCCC2)cc1,,6.51 µM (active)
Cc1ccc(S(=O)(=O)CCC(=O)OCC(=O)N(C)Cc2ccccc2)cc1,-3.82% (inactive),
Cc1[nH]n(C)c(=O)c1C(=O)c1c(-c2c(Cl)cccc2Cl)noc1C,-8.02% (inactive),
CCOc1cccc2cc(-c3cn4c(n3)sc3cc(C)ccc34)c(=O)oc12,0.207% (inactive),
COC(=O)C1(O)CC(C(C)C)=NN1C(=O)c1ccc(Cl)cc1 (stereo not drawn),-9.27% (inactive),
CC(=O)OC[C@H]1O[C@@H](O[C@H]2[C@H](O)[C@@H](OC(=O)c3ccccc3C(=O)O)[C@H](O)O[C@@H]2COC(C)=O)[C@H](O)[C@@H](OC(=O)c2ccccc2C(=O)O)[C@@H]1O,-0.0815% (inactive),
NC(=O)C1CCN(C(=O)c2ccc3c(=O)n(Cc4cccc(Br)c4)c(=S)[nH]c3c2)CC1,-19.8% (inactive),
CCOC(=O)N1CCN(C(=O)CNC(=O)Cc2ccc(Cl)cc2)CC1,-16.7% (inactive),
COC(=O)c1ccccc1Sc1c(/C=N/OCc2ccc(Cl)cc2)c(C(F)(F)F)nn1C,,20.6 µM (active)
CCC(=O)NC(=S)Nc1ccc(NC(=O)c2ccco2)c(Cl)c1,-4.57% (inactive),
CC1CCc2c(nc3ncnn3c2Nc2ccc(OC(F)(F)F)cc2)C1 (stereo not drawn),,20.6 µM (active)
O=C(N/N=C/c1c[nH]c2ccccc12)c1cc2ccccc2o1,,14.6 µM (active)
COc1cc2c(cc1OC)CN(C(=O)c1cc(S(=O)(=O)N3CCCCC3)ccc1Cl)CC2,,11.6 µM (active)

Compound,"activity change, negative = growth inhibition",Potency
O=S(=O)(NCC1CC1)c1ccc(F)c(Cl)c1,28.1% (inactive),
O=C(NCc1ccco1)c1ccc([N+](=O)[O-])cc1Cl,-0.784% (inactive),
O=C(NCc1ccccc1)[C@H]1C[C@@H]1[C@H](NP(=O)(c1ccccc1)c1ccccc1)c1ccccc1,,20.6 µM (active)
Cc1c(Cl)cccc1NC(=O)NCCCN1CCCC1=O,19.6% (inactive),
O=C(CN1CCN(S(=O)(=O)/C=C/c2ccccc2)CC1)Nc1ccc(N2CCOCC2)cc1,-6.25% (inactive),
CN1CCc2nc(SC(C(=O)O)c3ccccc3)c(C#N)c(-c3cccs3)c2C1 (stereo not drawn),-9.2% (inactive),
CC(=O)CC(CC(=O)NC1CCCCC1)c1ccccc1 (stereo not drawn),-5.74% (inactive),
Fc1ccc(CNc2nc3ccccc3n3nnnc23)cc1,-27.9% (inactive),
COc1ccc(C)cc1NC(=S)N1CCOCC1,5.24% (inactive),
CCNC(=S)N1CCN(CCN=CC2=C(O)CC(C)(C)CC2=O)CC1,0.937% (inactive),
COc1ccccc1-c1nc(NCCNC(C)=O)c2ccccc2n1,15.7% (inactive),
O=C(c1ccco1)N1CCC2(CC1)CN(c1ncccn1)C2,-12.3% (inactive),
CCCCN(C(=O)c1ccc(OC(F)(F)F)cc1)c1c(N)n(CCC)c(=O)[nH]c1=O,10.6% (inactive),
CCCC(O)(CCC)C(=O)NN(C(=O)CCl)c1cccc(C)c1,,5.8 µM (active)
CN(C)Cc1c(C#N)c2ccccc2n1C,-1.73% (inactive),
COc1ccc(NC(=O)CN(C)C(=O)c2n[nH]c3ccccc23)cc1,-22.5% (inactive),
COc1ccc(NC(=O)c2ccc3oc(=O)c(S(=O)(=O)c4ccc(F)cc4)cc3c2)c(OC)c1,-18.6% (inactive),
CC(Oc1ccc(F)cc1)C(=O)Nc1cc(S(=O)(=O)N2CCOCC2)ccc1N1CCN(C)CC1 (stereo not drawn),-1.55% (inactive),
CCCC(=O)n1nc(-c2ccccc2)nc1N,-4.29% (inactive),
CCOc1cc2[nH]c(=S)n(Cc3ccc(C(=O)N4CCN(C)CC4)cc3)c(=O)c2cc1OCC,,16.4 µM (active)
CCCCS(=O)(=O)c1oc(-c2cccs2)nc1S(=O)(=O)c1ccccc1,,1.16 µM (active)
Cc1nnc(SCCCn2c(N3CCCCC3)nc3c2c(=O)[nH]c(=O)n3C)s1,-19.1% (inactive),
COc1cccc(NC(=S)NCc2ccco2)c1,-17.3% (inactive),
COc1ccc(-c2nc3cnc(OC)nc3n(Cc3ccc(F)cc3)c2=O)cc1,-15% (inactive),
COc1cc(/C=N/NC(=O)CNC(=O)c2ccncc2)ccc1OC(C)=O,5.66% (inactive),
CN[C@@H]1[C@H](O[C@H]2[C@H](O[C@H]3[C@H](O)[C@@H](O)[C@H](N=C(N)N)[C@@H](O)[C@@H]3N=C(N)N)O[C@@H](C)[C@]2(O)CO)O[C@@H](CO)[C@H](O)[C@H]1O,-5.68% (inactive),

Compound,"activity change, negative = growth inhibition",Potency
CC(C)Cn1c(N2CCN(C(=O)/C=C/c3ccccc3)CC2)nc2ccccc21,,9.2 µM (active)
Cc1c(C(=O)Nc2ccccc2Cl)oc2ccc(S(=O)(=O)N3CCC4(CC3)OCCO4)cc12,-27.9% (inactive),
CCc1ccc(CN(Cc2ccco2)C(=O)c2ccccc2Cl)cc1,,20.6 µM (active)
O=C1CCCCC1Sc1ccc(Cl)cc1[N+](=O)[O-] (stereo not drawn),-19.5% (inactive),
CCCCS(=O)c1snnc1C (stereo not drawn),3.05% (inactive),
COc1ccccc1C1CC(=O)n2c(nc(-c3ccccc3)c2-c2ccccc2)S1 (stereo not drawn),4.33% (inactive),
COCCCN(C(=O)CSCc1ccc(C)cc1)c1c(N)n(Cc2ccccc2)c(=O)[nH]c1=O,-1.36% (inactive),
Cc1ccc(NC(=O)CSc2nc3c(c(=O)[nH]2)CN(Cc2ccc4c(c2)OCO4)CC3)cc1C,-27.3% (inactive),
FC(F)(F)c1cc(C(F)(F)F)c2ccc(N3CCN(c4ccccc4)CC3)nc2n1,-21.5% (inactive),
Cc1ccc(CNC(=O)CCCNC(=O)c2ccc(Cl)cc2)n1C,-3.81% (inactive),
CC(Sc1nc2ccccc2c(=O)n1Cc1ccco1)C(=O)c1ccccc1 (stereo not drawn),-5.11% (inactive),
COc1ccc(-n2c(=O)c3ccccc3n(Cc3ccccc3Cl)c2=O)cc1,-9.58% (inactive),
CCCN1CCN(CCCNC(=O)c2cnn(-c3ccc(C)cc3)c2-n2cccc2)CC1,-27% (inactive),
COc1cc(N2C(=O)CSC2=S)cc(OC)c1OC,-1.53% (inactive),
O=C(O)Cc1ccc(NC(=O)C2CCCCC2C(=O)O)cc1 (stereo not drawn),-3.53% (inactive),
CCOC(=O)c1c(C)[nH]c(CCC(=O)NCCCN2CCN(c3cc(C)ccc3C)CC2)c1C,,4.61 µM (active)
Cc1cc(C)c(NC(=O)CN2CCCCCC2)c(C)c1,20.9% (inactive),
COC(=O)[C@@]1(Cc2ccc(F)cc2)[C@H]2c3cc(C(=O)N4CCCC4)n(Cc4ccc(OC(F)(F)F)cc4)c3C[C@H]2CN1C(=O)c1ccccc1,,18.4 µM (active)
Cc1cccc(-c2cc(=O)c3cc(C)ccc3o2)c1,-2.27% (inactive),
CCOC(=O)c1c(NC(=O)CSc2nnc(C)c(=O)[nH]2)sc2c1CCC2,-22.8% (inactive),
COc1ccc(/C=C2\SC(=S)N(CCCC(=O)NC3CCCC3)C2=O)cc1OC,,16.4 µM (active)
O=S(=O)(c1ccc(Br)c2ccccc12)N1CCOCC1,-4.4% (inactive),
CCc1nc2onc(C)c2c(=O)n1CC(=O)O,-5.32% (inactive),
COc1ccc(COCC(O)CN2CCC(C(N)=O)CC2)cc1 (stereo not drawn),-4.64% (inactive),
Cc1ccc(CNC(=O)CSc2c3c(nc4cc(Cl)ccc24)CCCC3)cc1,,14.6 µM (active)
COc1ccccc1N1CCN(c2ncnc3sc(C)c(-c4ccccc4)c23)CC1,-100% (inactive),

Compound,"activity change, negative = growth inhibition",Potency
CCCC(C)C(=O)Nc1ccc(NC(C)=O)cc1 (stereo not drawn),-14% (inactive),
CCN(CC)C(=O)CSc1nc2ccsc2c(=O)n1Cc1ccccc1Cl,,23.1 µM (active)
COc1ccc(/C(C)=N\NC(=O)c2ccc(-c3ccccc3)cc2)c(F)c1,-7.22% (inactive),
Cc1cc(C)c2c(c1)cc(C)c1nnc(SCC(=O)Nc3cc(C)on3)n12,,11.6 µM (active)
CN(CC(=O)NCCc1ccc(S(N)(=O)=O)cc1)CC(=O)Nc1ccc(F)c(F)c1F,-17.4% (inactive),
C=CCOc1ccccc1NC(=O)CN1C(=O)CNC1=O,-7.28% (inactive),
Cc1cccc(N2CCN(C(=O)c3ccc(Nc4nc5ccccc5n5nnnc45)cc3)CC2)c1C,-10.5% (inactive),
CCC1CCCCN1CCCNC(=O)Cn1nc(-c2ccccc2)ccc1=O (stereo not drawn),,0.0103 µM (active)
COCCCNC(=O)CSc1nc2ccc(N3CCOCC3)cc2c(=O)n1CCc1ccccc1,-18.2% (inactive),
Cc1noc(C)c1NC(=O)N(C)C[C@@H]1Oc2cc(Br)ccc2S(=O)(=O)N([C@@H](C)CO)C[C@H]1C,-2.38% (inactive),
CCOC(=O)CC1=CC(=O)Nc2ccccc2N1,-11.6% (inactive),
COc1cc(NC(=O)c2nn(-c3ccc(C)cc3)c(=O)c3c2c2ccccc2n3C)cc(OC)c1OC,-7.67% (inactive),
CCc1nnc(NC(=O)c2cccs2)s1,-3.32% (inactive),
CCc1ccc2ncc3c(-c4ccc(C)cc4)nn(CC(=O)NCc4ccccc4)c3c2c1,-13.3% (inactive),
CO[C@@H]1CN(C)C(=O)c2cc(NC(=O)C3CC3)ccc2OC[C@H](C)N(C(=O)CN2CCOCC2)C[C@@H]1C,-1.78% (inactive),
CCc1ccc(S(=O)(=O)N/N=C\c2ccc([N+](=O)[O-])o2)cc1,,16.4 µM (active)
Cc1c(C=O)c2ccccc2n1CC(=O)O,10.6% (inactive),
COc1ccccc1CN1CC(C(=O)NCCc2cn[nH]c2)CCC1=O (stereo not drawn),-17.8% (inactive),
CCc1cccc(C)c1NC(=O)COC(=O)Cc1ccsc1,-18.7% (inactive),
Cc1oc2cc3oc(=O)ccc3cc2c1C,3.59% (inactive),
O=c1oc2cc(O)ccc2cc1-c1ccc(F)cc1,,14.6 µM (active)
COCCNC(=O)c1ccc(N2CCC3(CC2)OCCO3)c([N+](=O)[O-])c1,6.61% (inactive),
CNC(=S)N/N=C/c1ccc(N2CCOCC2)s1,,3.26 µM (active)
Cc1cc(OCC(=O)NC2CCN(C)CC2)ccc1[N+](=O)[O-],,inactive
O=C(COC(=O)c1ccc(NS(=O)(=O)c2cccs2)cc1O)Nc1ccc(F)cc1,-12.5% (inactive),
